# Results as given in PubChem BioAssay.
# Active and inactive are the calls of the source. Unless noted, no rule for the calls is given here.
# Legend:
# [1] = tested on: Wnt5a (protein binding on small-molecule microarray); test: small molecules binding Wnt5a protein – biophysical, small-molecule microarray, 635/667 nm fluorescence, primary screen (AID 1142); settings: 635 nm fluorescence, higher = more signal;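 also: fluorescence read at 667 nm with signal to noise per printed feature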
# [2] = ATP-based viability of Huh7 replicon cells – cell-based, CellTiter-Glo luminescence, basal, 48 h, cytotoxicity control for HCV replication inhibitor project, primary screen (AID 1143); settings: higher = more signal, called active from +8 up or from −8 down;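 also: Huh7 hepatoma cells carrying a hepatitis C replication reporter with no stimulus; test concentration not given here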
# [3] = Pseudomonas biofilm growth suppression – PAO1 strain, BacTiter-Glo luminescence, LB-PBS, primary screen (AID 1144); settings: P. aeruginosa PAO1 biofilm, 12 h, higher = more signal
# [4] = basal CRE-LacZ reporter activity in PC12 – cell-based, unstimulated, primary screen (AID 1145); settings: no forskolin, luminescence, 4.5 h, higher = more signal, called active from +8 up or from −8 down
# [5] = forskolin-driven CRE-LacZ activity in PC12 – cell-based, CRE-LacZ reporter, forskolin-stimulated, primary screen (AID 1146); settings: luminescence, 4.5 h, higher = more signal, called active from +8 up or from −8 down;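 also: PC12 cells with 6xCRE LacZ reporter stimulated by forskolin 10 µM; beta-galactosidase reporter signal reflecting CREB driven transcription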
# [6] = molecular target: Streptavidin (Streptomyces avidinii) (UniProt P22629); test: compounds binding control protein streptavidin – biophysical, small-molecule microarray, 635/667 nm fluorescence, artefact control for SMM compound annotation, primary screen (AID 1147); settings: higher = more signal;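 also: signal reflects streptavidin binding to arrayed compounds as a control protein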
# [7] = probe aInhba binding on compound microarray – biochemical, small-molecule microarray, 635/667 nm fluorescence, primary screen (AID 1148); settings: higher = more signal;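 also: score merges 667nm spot fluorescence with signal-to-noise for antibody binding to printed compounds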
# [8] = molecular target: Torsin-1A (Homo sapiens) (UniProt O14656); test: TOR1A wild-type binding on microarray – cell lysate, small-molecule microarray, lysate, 635/667 nm, primary screen (AID 1149); settings: COS7 hTOR1A-WT lysate, 635 nm fluorescence, higher = more signal
# [9] = molecular target: Torsin-1A (Homo sapiens) (UniProt O14656); test: torsin A mutant lysate binding on microarrays – cell lysate, small-molecule microarray, COS7 lysate, 635/667 nm fluorescence, primary screen (AID 1150); settings: COS7 hTOR1A mutant lysate, 635 nm fluorescence, higher = more signal;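 also: score pools 667 nm emission and signal to noise measuring lysate protein binding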
# [10] = tested on: Sonic hedgehog protein (Shh); test: Sonic hedgehog microarray binding compounds – biochemical, small-molecule microarray, 635/667 nm fluorescence, primary screen (AID 1151); settings: 635 nm fluorescence, higher = more signal;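 also: Shh protein binding to compounds spotted on small-molecule microarray slides; score combines spot fluorescence intensity with signal-to-noise across triplicate slides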
# [11] = optical density shifts of acrAB sulA E. coli – strain DRC41, OD650, 48 h, E. coli filamentation inducer project, primary screen (AID 1152); settings: higher = more signal, called active from +8 up or from −8 down;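 also: E. coli MC1000 strain DRC41 lacking acrAB efflux pump and sulA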
# [12] = probe aLefty1 binding on compound microarray – biochemical, small-molecule microarray, 635/667 nm fluorescence, primary screen (AID 1153); settings: higher = more signal;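 also: score merges spot fluorescence with signal-to-noise ratio from the scanned slide images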
# [13] = plasmodial surface anion channel blockers, osmotic lysis – cell-based, P. falciparum Indochina, OD700, 1 h, primary screen (AID 1154); settings: P. falciparum Indochina infected RBC osmotic lysis, higher = more signal, called active from +8 up or from −8 down
# [14] = plasmodial surface anion channel blockers, osmotic lysis – cell-based, P. falciparum Indochina, OD700, 2 h, primary screen (AID 1155);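 also: lysis reports solute entry through the parasite surface anion channel PSAC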; settings: P. falciparum Indochina infected erythrocytes, higher = more signal, called active from +8 up or from −8 down
# [15] = changes in parasitized red cell lysis, either direction – P. falciparum Indochina, OD700, 3 h, PSAC antagonist project, primary screen (AID 1156); settings: P. falciparum-infected erythrocytes, osmotic lysis, higher = more signal, called active from +8 up or from −8 down
# [16] = plasmodial surface anion channel blockers, osmotic lysis – cell-based, P. falciparum Indochina, OD700, 18 h, primary screen (AID 1157); settings: P. falciparum Indochina infected erythrocytes, osmotic lysis OD700, 18 h; higher = more signal, called active from +8 up or from −8 down
# [17] = S6 kinase pathway phospho-S6 level changes – cell-based, A549, cytoblot, luminescence, serum-stimulated, primary screen (AID 1158); settings: 5 h, higher = more signal;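 also: serum-stimulated A549 lung adenocarcinoma cells; signal is phosphorylated S6 detected by cytoblot immunostaining with HRP secondary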
# [18] = molecular target: NADPH oxidase 2 (Homo sapiens) (UniProt P04839); test: compounds shifting NOX2 Amplex Red fluorescence – cell-based, HEK293-NOX2, PMA-stimulated, NOX inhibitor project, primary screen (AID 1159); settings: 45 min, higher = more signal, called active from +8 up or from −8 down; also: test concentration not given here
# [19] = molecular target: NADPH oxidase 4 (Homo sapiens) (UniProt Q9NPH5); test: compounds shifting NOX4 Amplex Red fluorescence – cell-based, HEK293-NOX4, tetracycline-induced, NOX inhibitor project, primary screen (AID 1160); settings: HEK293-NOX4, Amplex Red H2O2 fluorescence, 45 min; higher = more signal, called active from +8 up or from −8 down
# [20] = molecular target: NADPH oxidase 5 (Homo sapiens) (UniProt Q96PH1); test: compounds shifting NOX5 Amplex Red fluorescence – cell-based, HEK293-NOX5, NOX inhibitor project, primary screen (AID 1161); settings: HEK293-NOX5, ionomycin, 45 min, higher = more signal
# Chain of NADPH oxidase 5 (Homo sapiens) (Q96PH1 whole entry, looked up): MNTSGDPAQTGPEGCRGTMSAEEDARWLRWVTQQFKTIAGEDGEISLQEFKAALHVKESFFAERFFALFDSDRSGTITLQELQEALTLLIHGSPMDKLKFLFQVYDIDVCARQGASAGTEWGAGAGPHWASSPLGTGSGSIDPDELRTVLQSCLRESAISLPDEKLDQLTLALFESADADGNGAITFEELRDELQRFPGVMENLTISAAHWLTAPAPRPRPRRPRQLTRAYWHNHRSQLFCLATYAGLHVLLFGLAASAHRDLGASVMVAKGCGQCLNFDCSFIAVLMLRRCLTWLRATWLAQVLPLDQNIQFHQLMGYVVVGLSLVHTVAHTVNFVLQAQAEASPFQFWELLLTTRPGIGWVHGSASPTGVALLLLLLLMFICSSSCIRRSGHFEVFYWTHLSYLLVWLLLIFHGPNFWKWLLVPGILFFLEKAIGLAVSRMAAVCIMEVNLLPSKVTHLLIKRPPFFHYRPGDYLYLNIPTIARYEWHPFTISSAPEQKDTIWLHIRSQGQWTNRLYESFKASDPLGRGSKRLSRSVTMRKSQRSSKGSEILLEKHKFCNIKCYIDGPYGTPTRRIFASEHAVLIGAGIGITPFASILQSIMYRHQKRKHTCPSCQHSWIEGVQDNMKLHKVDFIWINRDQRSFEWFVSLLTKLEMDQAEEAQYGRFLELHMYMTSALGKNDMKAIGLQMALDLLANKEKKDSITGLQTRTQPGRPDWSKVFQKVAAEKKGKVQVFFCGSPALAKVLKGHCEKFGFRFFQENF
# Chain of Streptavidin (Streptomyces avidinii) (P22629 whole entry, looked up): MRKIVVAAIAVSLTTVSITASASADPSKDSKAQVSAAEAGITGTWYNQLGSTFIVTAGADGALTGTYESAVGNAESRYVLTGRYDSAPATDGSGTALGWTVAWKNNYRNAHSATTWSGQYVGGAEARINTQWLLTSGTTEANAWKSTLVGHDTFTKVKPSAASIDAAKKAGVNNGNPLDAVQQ
# Chain of NADPH oxidase 4 (Homo sapiens) (Q9NPH5 whole entry, looked up): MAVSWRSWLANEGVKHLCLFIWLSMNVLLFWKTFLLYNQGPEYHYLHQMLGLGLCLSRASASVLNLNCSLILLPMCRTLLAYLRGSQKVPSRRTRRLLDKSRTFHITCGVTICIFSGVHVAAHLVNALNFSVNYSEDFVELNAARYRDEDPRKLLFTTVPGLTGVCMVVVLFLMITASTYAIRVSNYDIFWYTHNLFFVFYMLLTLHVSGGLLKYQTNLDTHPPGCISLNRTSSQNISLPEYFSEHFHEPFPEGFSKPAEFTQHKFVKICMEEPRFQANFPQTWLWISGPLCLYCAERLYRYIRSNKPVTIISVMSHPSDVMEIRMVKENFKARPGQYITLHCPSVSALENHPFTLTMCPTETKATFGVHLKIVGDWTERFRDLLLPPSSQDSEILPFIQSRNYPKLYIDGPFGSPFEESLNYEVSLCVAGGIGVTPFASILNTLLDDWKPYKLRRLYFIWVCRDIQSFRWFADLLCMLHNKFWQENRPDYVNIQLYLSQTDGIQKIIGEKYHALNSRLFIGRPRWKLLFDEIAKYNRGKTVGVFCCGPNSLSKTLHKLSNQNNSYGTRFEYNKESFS
# Chain of Torsin-1A (Homo sapiens) (O14656 whole entry, looked up): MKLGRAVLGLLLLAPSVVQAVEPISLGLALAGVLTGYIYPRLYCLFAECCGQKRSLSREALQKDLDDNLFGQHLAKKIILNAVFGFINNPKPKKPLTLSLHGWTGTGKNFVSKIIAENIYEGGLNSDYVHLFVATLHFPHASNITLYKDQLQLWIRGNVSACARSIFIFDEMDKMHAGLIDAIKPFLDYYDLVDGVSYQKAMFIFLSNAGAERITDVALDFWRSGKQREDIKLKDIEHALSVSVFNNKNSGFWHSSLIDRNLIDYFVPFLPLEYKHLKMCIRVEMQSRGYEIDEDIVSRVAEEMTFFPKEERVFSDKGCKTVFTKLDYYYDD
# Chain of NADPH oxidase 2 (Homo sapiens) (P04839 whole entry, looked up): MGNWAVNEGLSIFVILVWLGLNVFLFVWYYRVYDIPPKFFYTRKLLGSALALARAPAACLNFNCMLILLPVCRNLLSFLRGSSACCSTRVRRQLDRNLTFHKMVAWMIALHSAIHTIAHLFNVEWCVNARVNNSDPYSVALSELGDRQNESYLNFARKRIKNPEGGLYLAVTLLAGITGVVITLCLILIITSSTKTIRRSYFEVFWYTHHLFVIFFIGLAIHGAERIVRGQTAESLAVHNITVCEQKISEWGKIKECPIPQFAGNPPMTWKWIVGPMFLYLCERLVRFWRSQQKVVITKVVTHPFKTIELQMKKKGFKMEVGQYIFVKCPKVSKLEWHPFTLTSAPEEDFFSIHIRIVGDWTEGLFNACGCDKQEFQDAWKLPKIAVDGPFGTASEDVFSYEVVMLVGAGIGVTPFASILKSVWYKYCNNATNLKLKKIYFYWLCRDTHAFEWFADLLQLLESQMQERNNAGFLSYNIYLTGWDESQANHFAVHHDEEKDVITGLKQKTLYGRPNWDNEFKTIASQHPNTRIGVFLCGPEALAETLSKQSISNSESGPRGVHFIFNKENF
Compound,composite z-score [1],z-score [2],z-score [3],z-score [4],z-score [5],composite z-score [6],composite z-score [7],composite z-score [8],composite z-score [9],composite z-score [10],z-score [11],composite z-score [12],z-score [13],z-score [14],z-score [15],z-score [16],z-score [17],z-score [18],z-score [19],z-score [20]
CC(CCN1CCCc2nc(C)c(C)cc21)=NO[C@H](C)c1cn([C@@H]2COC[C@H]2O)nn1,0.395,0.0307 (inactive),0.392 (inactive),-1.12 (inactive),-0.181 (inactive),0.764,0.0906,1.47,2.3,0.979,0.686 (inactive),0.184,1.65 (inactive),0.763 (inactive),0.09 (inactive),0.564 (inactive),-0.607,-0.61 (inactive),-0.259 (inactive),0.371
CCOC(=O)[C@H](Cc1ccccc1)NC(=O)CCC1CC(OC(=O)NCc2ccc3c(c2)OCO3)CC2(CCCC(COC(=O)NCCc3ccc(Cl)cc3)O2)O1 (stereo not given in full),0.0468,-1.42 (inactive),-1.89 (inactive),-0.0696 (inactive),-0.71 (inactive),1.14,-0.0221,0.147,0.214,1.11,-0.393 (inactive),-0.281,1.44 (inactive),-0.0302 (inactive),-0.249 (inactive),-0.741 (inactive),1.51,-0.194 (inactive),0.396 (inactive),1.63
O=C1CCCC=C1C(O)COCc1ccccc1 (stereo not given),0.154,0.78 (inactive),0.616 (inactive),0.109 (inactive),0.0658 (inactive),1.42,-0.238,-0.465,-0.0394,0.124,-0.245 (inactive),-0.194,0.782 (inactive),0.36 (inactive),-0.0291 (inactive),-0.0223 (inactive),-0.338,0.237 (inactive),0.733 (inactive),0.63
C[C@@H](c1ccccc1)N1C(=O)[C@H]2[C@H]3[C@H](O)[C@H](O)CC(=NNC(=O)OCc4ccccc4)[C@@H]3CC[C@H]2C1=O,0.15,0.231 (inactive),-0.479 (inactive),-0.38 (inactive),0.0869 (inactive),-0.31,-0.335,3.35,3.49,2,0.362 (inactive),-0.0294,0.0012 (inactive),0.461 (inactive),-0.694 (inactive),0.329 (inactive),-0.136,-0.065 (inactive),1.07 (inactive),-0.0584
C[C@H]1CC[C@H]2C(=O)O[C@H](CO)CN2[C@@H]1c1ccc(Br)cc1,0.0217,-0.98 (inactive),-1.38 (inactive),-0.557 (inactive),-0.816 (inactive),0.0279,-0.202,0.345,-0.363,-0.0013,-0.0016 (inactive),0.0012,1.51 (inactive),0.939 (inactive),0.0454 (inactive),0.49 (inactive),-0.337,-0.431 (inactive),-0.191 (inactive),-0.489
CCN1C(=O)[C@H]2[C@H]3[C@H](O)[C@H](O)CC(=NOC(C)CN4CCCc5nc(C)c(C)cc54)[C@@H]3CC[C@H]2C1=O (stereo not given in full),0.223,0.433 (inactive),1.17 (inactive),-0.882 (inactive),-0.271 (inactive),-0.0317,0.134,0.46,0.456,0.906,0.223 (inactive),0.603,1.25 (inactive),0.59 (inactive),-0.121 (inactive),0.588 (inactive),-0.461,-1 (inactive),-0.772 (inactive),-0.298
O=C1[C@H]2[C@H]3[C@H](O)[C@H](O)CC(=NOC[C@@H](O)COCc4ccco4)[C@@H]3CC[C@H]2C(=O)N1Cc1ccc2c(c1)OCO2,0.0191,-0.0292 (inactive),0.878 (inactive),-0.0199 (inactive),0.506 (inactive),-0.436,-0.218,3.38,3,1.55,1.56 (inactive),-0.0984,30 (active),4.77 (inactive),0.826 (inactive),1.01 (inactive),0.236,-2.68 (inactive),0.499 (inactive),0.351
CON=C(C)CCN1CCCc2nc(C)c(C)cc21,0.377,0.258 (inactive),0.128 (inactive),0.345 (inactive),-0.0543 (inactive),0.286,-0.0645,-0.209,0.23,1.07,-2.33 (inactive),-0.0601,1.03 (inactive),0.498 (inactive),0.619 (inactive),0.49 (inactive),-0.621,-1.52 (inactive),-1.06 (inactive),-0.493
CC(CCC(=O)OC[C@H]1O[C@H](C#Cc2ccccc2)C=C[C@@H]1Oc1ccc(C)cc1)=NOC(C)CN1CCCc2nc(C)c(C)cc21 (stereo not given in full),0.0127,-0.386 (inactive),0.0692 (inactive),0.336 (inactive),0.51 (inactive),0.727,-0.0259,0.313,-0.0361,0.298,-0.651 (inactive),0.106,5.4 (inactive),0.859 (inactive),0.785 (inactive),0.735 (inactive),-0.624,-0.866 (inactive),-0.435 (inactive),-0.297
